# Data published in PubChem BioAssay (NCATS).
# Records with an inconclusive call do not appear. Active and inactive are the calls of the source. The call rests on the fitted dose curve; in most records, active means well fitted activation curve with a large enough effect; inconclusive means small, poorly fitted or top-dose-only effect, or another doubt; inactive means no such curve, though single readings can be large or run the other way.
# Molecular target: Rap guanine nucleotide exchange factor 3 (Homo sapiens) (UniProt O95398)
# Test: Counterscreen qHTS for agonist of cAMP-regulated guanine nucleotide exchange factor 3 (EPAC1) (AID 1645889); further: % of control where 0% means no effect; nearly all actives have a fitted effect of over 40% in size
# Settings: EPAC1 Rap1B-BODIPY-GDP exchange, fluorescence; series mostly up to 154 µM; activation: at the top concentration
# Procedure, shortened: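 Measured: fluorescence of BODIPY-GDP bound to Rap1B, which falls as exchange proceeds. Conditions include 50 uM competing GDP, 5 and 30 min reads, and a later cAMP challenge for antagonist detection.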
row,SMILES,activation
1,CC(=O)Nc1ccc(NC(=S)NC(=O)/C=C/c2ccco2)cc1,30.1% (inactive)
2,Cn1c(/N=C/c2c(O)ccc3ccccc23)nc2ccccc21,19.2% (inactive)
3,O=C(O)COc1ccc(/C=N/NC(=O)c2ccc(-c3csc(Nc4ccc(Cl)cc4)n3)cc2)cc1,26.8% (inactive)
4,O=c1cc(CSc2nc3ccccc3c(=O)[nH]2)c2ccc(O)cc2o1,7.31% (inactive)
5,COc1ccc(/C=C2/SC(=O)N(CCC(=O)Nc3ccc(S(=O)(=O)Nc4nccs4)cc3)C2=O)cc1,18.1% (inactive)
6,CCCn1nc([N+](=O)[O-])c(C(C#N)c2nc3ccccc3o2)c(Cl)c1=O (stereo unspecified),-17.7% (inactive)
